Sampled rows, rich in hits. Any-hit rate of the full collection: about 1.5%.
Coupling enz = coupling enzyme interference in Giardia aldolase counter-screen; AID 2472; activity change, negative = inhibition, % at 58.2 µM, hits read low; coupling enzyme system counterscreen, AmpLite Red fluorescence; 290,000 compounds, 0.67% hits; in the data active means activity change below about -30%
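Final compound at 57.5 uM, incubated 10 min at RT with coupling enzyme reagent (glyceraldehyde-3-phosphate), then 20 min with substrate and AmpLite Red detection. Fluorescence read at 525/598 nm; tests interference with the coupling assay, not aldolase inhibition.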
TrxR1 substrate = is turned over as a substrate by rat TrxR1; 390,000 compounds, 0.01% hits; O89049; purified TrxR1 substrate turnover, NADPH consumption readout; Potency, µM (series often up to 114 µM), without a hit: top-dose activity change, negative = substrate turnover; AID 588456; further: potency means the concentration at half of the fitted maximal effect; nearly all actives have a fitted effect of over 50% in size
Target sequence (O89049 whole entry, looked up): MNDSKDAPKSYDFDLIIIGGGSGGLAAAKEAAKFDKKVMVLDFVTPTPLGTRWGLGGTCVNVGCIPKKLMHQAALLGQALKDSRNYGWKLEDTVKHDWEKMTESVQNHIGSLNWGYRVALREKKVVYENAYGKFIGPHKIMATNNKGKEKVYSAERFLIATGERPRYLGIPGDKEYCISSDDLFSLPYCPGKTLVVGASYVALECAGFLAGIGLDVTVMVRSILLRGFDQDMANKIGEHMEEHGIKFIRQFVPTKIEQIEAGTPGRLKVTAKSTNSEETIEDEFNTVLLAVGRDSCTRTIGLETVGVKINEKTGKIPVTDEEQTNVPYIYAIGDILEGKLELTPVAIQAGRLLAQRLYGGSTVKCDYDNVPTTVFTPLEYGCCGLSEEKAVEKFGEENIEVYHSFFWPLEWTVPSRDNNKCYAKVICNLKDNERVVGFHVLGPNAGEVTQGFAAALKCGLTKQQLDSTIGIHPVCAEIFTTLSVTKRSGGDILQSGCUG
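Rat TrxR1, dispensed at 90 nM, was prereduced with 400 uM NADPH (final) for 5 min at ~22 deg C, then incubated with compound 15 min before 400 uM selenite. A first-read NADPH fluorescence drop versus no-compound background flagged substrates.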
USP1-UAF1 inh = blocks the human USP1/UAF1 deubiquitinase complex; 390,000 compounds, 0.23% hits; Potency, µM (series often up to 57.1 µM), for inactives: top-dose activity change, negative = inhibition, most hits filed as inhibitors; recombinant USP1/UAF1, Ub-Rhodamine cleavage fluorescence; O94782; further: potency means the concentration at half of the fitted maximal effect; nearly all actives have a fitted effect of over 60% in size
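USP1/UAF1 complex (1 nM) preincubated 15 min at room temperature with compound, then Ub-Rho substrate (150 nM final) added. Kinetic fluorescence at 480/540 nm over 6 reads at 60 s intervals; 50 mM HEPES pH 7.8, 0.5 mM EDTA, 0.1 mg/ml BSA, 1 mM TCEP, 0.01% Tween-20.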
GALK inh = inhibitors of human galactokinase | P51570 | Purified GALK, Kinase-Glo residual ATP luminescence | Potency, µM (highest dose often 57.5 µM), without a hit: at the highest dose activity change, negative = inhibition, hits mostly inhibitors | 270,000 compounds, 0.007% hits; further: potency means the concentration at half of the fitted maximal effect
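Luminescence from leftover ATP (Ultra-Glo luciferase/luciferin) served as read-out after a 1 h room-temperature reaction of 5 nM GALK with 35 uM ATP and 100 uM galactose.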
rTrxR1 inhibitor = rat TrxR1 inhibition; recombinant rTrxR1, NADPH fluorescence consumption, selenite substrate; O89049; 390,000 compounds, 1% hits; Potency, µM (titrated, usually from 114 µM), inactives show at the highest dose activity change, negative = inhibition, most hits filed as inhibitors; further: potency means the concentration at half of the fitted maximal effect; nearly all actives have a fitted effect of over 65% in size
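Rat TrxR1 (90 nM in the dispensed reagent) was pre-reduced with 400 uM NADPH for 5 min at room temperature, then incubated with compound for 15 min. After 400 uM selenite was added, NADPH fluorescence (Ex 340/Em 450 nm) was followed for 8 min.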
Starred values were filed as active, the others as inactive; ? = inconclusive; · = no result given; [ ] = another dose, or the depositor's remark. Unless noted, the call rests on the fitted dose curve; in most records, active means well fitted curve in the direction sought with a large enough effect; inconclusive means small, poorly fitted or top-dose-only effect, or another doubt; inactive means no such curve, though single readings can be large; an effect the other way counts as inactive or inconclusive. On the % scale 0 is the no-effect control and ±100 the full control effect.

SMILES	Coupling enz	TrxR1 substrate	USP1-UAF1 inh	GALK inh	rTrxR1 inhibitor
CC(=O)c1cccc(-n2c(CCC(=O)O)ccc2-c2ccccc2)c1	10	2%	-20%	·	50µM*
Cc1cccc(NC(=O)C2CC(=O)n3cnnc3S2)c1 (stereo not given)	0	-3%	-8%	-3%	7.1µM*
O=c1c2cc(N3CCOCC3)ccc2[nH]c(=S)n1CCCN1CCCCC1	-38*	7%	-22%	0%	6%
COc1ccc(C2C(C(C)=O)=C(C)N=c3s/c(=C\c4cc(C)n(C)c4C)c(=O)n32)c(OC)c1 (stereo not given)	-13	?	18µM*	1%	?
CC(=O)c1ccc(Sc2nnc(C)s2)c([N+](=O)[O-])c1	0	0%	-23%	2%	?
O=C(Cc1ccccc1)NCC(=O)OCC(=O)c1ccc2ccccc2c1	·	4%[0.0914 µM]	·	·	11%
CCCCNc1cc(NC(C)=O)cc2cc(OC)c(OC)cc12	-44*	8%	?	-1%	-20%
CCOC(=O)N1C(=O)[C@@](c2ccc(Cl)cc2)(C(C)C)N1C(=O)OCC	-3	6%	?	·	?
CCCC[C@H](NC(=O)[C@H](CC(C)C)NC(=O)[C@@H](Cc1c[nH]c2ccccc12)NC(=O)[C@H](Cc1ccccc1)NC(=O)[C@@H](Cc1c[nH]c2ccccc12)NC(=O)[C@H](CC(N)=O)NC(=O)[C@@H](Cc1c(Cl)cccc1Cl)NC(=O)[C@@H]1CCCN1C(=O)[C@H](Cc1ccccn1)NC(=O)[C@@H]1CCCN1C(=O)[C@H](N)CCCCNC(=O)c1cccnc1)C(N)=O	-1	·	·	·	·
Cc1nc(S(=O)(=O)c2ccc(Cl)cc2)c(N(C)C)o1	0	6%	-26%	-2%	4µM*
O=C(/C=C/c1ccco1)Nc1ccc(CN2CCOCC2)cc1	0	-11%	-20%	1%	-26%
O=C1C(Cl)=C(N2CCN(c3ccccc3[N+](=O)[O-])CC2)C(=O)c2ccccc21	-41*	11%	?	0%	0.79µM*
CCCCNC(=O)Cn1nc(Cc2ccncc2)c2ccccc2c1=O	6	2%	-17%	-1%	18%
CCOC(=O)C(=O)Nc1nccs1	1	-1%	-3%	-1%	14%
COc1cccc(-c2nnc3n2N=C(c2ccccc2OC)CS3)c1	-4	·	·	·	·
CC1CCN(S(=O)(=O)c2ccc3c4c2CC(=O)N4CC(C)S3)CC1 (stereo not given)	-33*	-7%	-12%	-8%	-8%
O=c1cc(-c2ccccc2Cl)oc2c(NS(=O)(=O)c3cc(Cl)cc(Cl)c3O)ccc(O)c12	7	3%	25µM*	·	8%
Cc1cc(C)cc(C(=O)C[n+]2cccc(Br)c2)c1	·	1%	·	·	-6%
CCN(CC)c1ccc(/C=C(\C#N)C(=O)c2ccc(Br)cc2)cc1	0	-15%	25µM*	·	?
O=C(NC1CCCCC1)C(c1cccnc1)N(C(=O)CCl)c1ccccc1Cl (stereo not given)	0	-19%[57.1 µM]	-19%	1%	3%[57.1 µM]
CCN1CCN(C2=CC3=CC(=C(C#N)C#N)CCC3CC2)CC1 (stereo not given)	-2	-16%	28µM*	5%	-16%
CC(CN1CCOCC1)OC(=O)c1ccccc1 (stereo not given)	6	3%[57.1 µM]	-10%	9%	2%[57.1 µM]
Cc1cc(C)nc(SCC(=O)Oc2ccc3oc(=O)cc(C)c3c2)n1	1	10%[57.1 µM]	-6%	2%	1µM*
Nc1ncnc2c1nc(Sc1ccc(Cl)cc1)n2[C@H]1OC2COP(=O)(O)O[C@@H]2C1O (stereo not given in full)	·	-3%[57.1 µM]	·	·	-12%[57.1 µM]
O=C(Nc1ccc(F)cc1)c1nc(S(=O)(=O)Cc2ccccc2)ncc1Cl	·	1%	?	4%	3.5µM*
SMILES	Coupling enz	TrxR1 substrate	USP1-UAF1 inh	GALK inh	rTrxR1 inhibitor
CC[C@H](C)[C@H](NC(=O)[C@H](Cc1cnc[nH]1)NC(=O)[C@@H](NC(=O)[C@H](CCCNC(=N)N)NC(=O)[C@H](CCCCN)NC(=O)[C@H](CCCNC(=N)N)NC(=O)[C@H](CCCCN)NC(=O)[C@@H](N)CC(N)=O)[C@@H](C)CC)C(=O)NCC(=O)N1CCC[C@H]1C(=O)NCC(=O)N[C@@H](CCCNC(=N)N)C(=O)N[C@@H](C)C(=O)N[C@@H](Cc1ccccc1)C(=O)N[C@@H](Cc1ccc(O)cc1)C(=O)N[C@H](C(=O)N[C@H](C(=O)N[C@@H](CCCCN)C(=O)N[C@@H](CC(N)=O)C(=O)N[C@H](C(=O)N[C@H](C(=O)NCC(=O)N[C@H](C(=O)N[C@H](C(=O)N[C@@H](CS)C(=O)O)[C@@H](C)CC)[C@@H](C)O)[C@@H](C)CC)[C@@H](C)CC)[C@@H](C)O)[C@@H](C)O	0	·	·	·	·
O=C(CO)[C@@H](O)C(O)[C@@H](O)CO (stereo not given in full)	0	·	·	·	·
CCOC(=O)CCCc1sc(N)nc1-c1[nH]c(=O)[nH]c1C	-12	-5%[57.1 µM]	-9%	4%	7.9µM*
Cc1ccc(NC(=O)/C=C/c2ccco2)cc1S(=O)(=O)N1CCCCCC1	·	-1%	-21%	·	?
O=C(NC(=S)NC1C2CC3CC(C2)CC1C3)c1ccccc1 (stereo not given)	·	5%	-20%	-5%	50µM*
Nc1nc(NCc2ccc(Cl)c(Cl)c2)c2[nH]cnc2n1	·	3%	·	·	22%
O=c1c(O)cccc2cc(O)c(O)c(O)c12	-36*	-8%	?	·	-23%
c1ccc(N/N=C(\Cc2nc3ccccc3[nH]2)c2ccccc2)cc1	0	-9%	-14%	0%	-18%

High-throughput results as filed in PubChem.
